Assay in all cases: NCI-60 one-dose screen, 48 h (100 = growth as untreated, 0 = no growth, -100 = all killed)
Assay [1] has as its system SK-MEL-2 melanoma. As to conditions: 10 µM.
The subject of assay [2] is EKVX NSCLC. As to conditions: 10 µM.
The test system of assay [3] is SN12C renal. As to conditions: 10 µM.
Assay [4] deals with UO-31 renal. As to conditions: 10 µM.
The subject of assay [5] is TK-10 renal. As to conditions: 10 µM unless noted.
Assay [6] concerns ACHN renal. The conditions noted are these: 10 µM.
The test system of assay [7] is CAKI-1 renal. The conditions noted are these: 10 µM.
Assay [8] concerns A498 renal. The conditions noted are these: 10 µM.
Assay [9] deals with CCRF-CEM leukemia. The conditions noted are these: 10 µM.
For assay [10], the system named is MOLT-4 leukemia. As to conditions: 10 µM.
Assay [11] relates to SR leukemia. The conditions noted are these: 10 µM.
Assay [12] deals with OVCAR-8 ovarian. The conditions noted are these: 10 µM.
The test system of assay [13] is OVCAR-5 ovarian. The conditions noted are these: 10 µM.
The test system of assay [14] is OVCAR-4 ovarian. As to conditions: 10 µM.
Assay [15] deals with SK-OV-3 ovarian. As to conditions: 10 µM.
Assay [16] concerns IGROV1 ovarian. As to conditions: 10 µM.
Assay [17] concerns OVCAR-3 ovarian. The conditions noted are these: 10 µM.
Assay [18] has as its system NCI/ADR-RES ovarian. The conditions noted are these: 10 µM.
For assay [19], the system named is RPMI-8226 leukemia. The conditions noted are these: 10 µM.
The subject of assay [20] is HS 578T breast. The conditions noted are these: 10 µM.

About 83,000 compounds went through this panel and 20% of them were active in at least one assay; those are over-represented in the sample as a whole.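 Negative percent growth values reflect cell death: -40 means 40% of the cells present at the start died, and -100 means all died.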 Unmarked numbers belong to inactive results. The source made the active and inactive calls. The calls were made as follows: active = growth percent below 10; inactive = the rest.

As for `CC1CC(O)CC(C)(C)C1` (stereo not given), the growth in assay [1] is 105%; in assay [2], 98.8%; in assay [3], 104%; in [4], 85.6%; in assay [5] it was 102%; in [6], 107%. Besides, the growth in assay [7] was 98.9%; in [8], 98.7%; in [9], 96.4%; in assay [10], 100%; in assay [11], 106%; in assay [12], 102%. Further, the growth in assay [13] was 97.1%; in assay [14], 116%; in assay [15], 103%; in assay [16], 103%; in assay [17], 93.5%; in [18] it was 110%.

Take `CCOC(=O)C(C#N)Cc1ccccc1` (stereo not given): the growth was 114% in [1]; 114% in [2]; 103% in assay [3]; 94.5% in assay [4]; 106% in [5]; 110% in assay [6]. Further, the growth was 98.7% in assay [7]; 114% in [8]; 102% in assay [9]; 123% in assay [10]; 101% in [19]; 115% in assay [12]. In addition, the growth was 103% in [13]; 114% in assay [14]; 123% in assay [15]; 114% in assay [16]; 117% in [17]; 112% in [20]. Further, in assay [18], the growth is 117%.

Take `Cc1cc(N)c(S(=O)(=O)O)c(N)c1`: the growth is 109% in [1]; 98.9% in assay [2]; 93.8% in assay [3]; 79.1% in assay [4]; 105% in assay [5]; 100% in assay [6]. The growth in [7] is 90.1%; in assay [8] it was 101%; in [9] it was 98.1%; in [10], 5.11% (active); in [19], 95.6%; in assay [12], 109%. Also, the growth is 103% in [14], 100% in [15], 130% in assay [16] and 112% in assay [17].

In the case of `Nc1nc(OCc2ccccc2)c2[nH]cnc2n1`, the growth was 107% in [1]; 95% in assay [2]; 105% in assay [3]; 96.9% in assay [4]; 82.1% in assay [5]; 73.5% in [6]. Besides, the growth in assay [7] is 74%; in assay [8], 86.1%; in assay [9], 143%; in [11] it was 84.9%; in assay [19] it was 115%; in assay [13], 77.8%. In addition, the growth is 109% in assay [15]; 93.4% in [16]; 109% in assay [17]; 93.6% in assay [20]; 108% in [18].

As to `CC(C)=NNc1ccc([N+](=O)[O-])cc1[N+](=O)[O-]`, the growth was 113% in [1]; 74% in [2]; 84.4% in assay [3]; 61.3% in assay [4]; 96.9% in [5]; 64.8% in [6]. The growth was 53.9% in assay [7]; 74.5% in assay [8]; 42.2% in [9]; 90.6% in assay [11]; 68.2% in assay [19]; 100% in assay [12]. The growth in assay [13] was 105%; in [14], 96.5%; in assay [15] it was 92.9%; in assay [16] it was 124%; in assay [17] it was 104%; in assay [20], 90.5%. Moreover, the growth in assay [18] was 93.4%.

Consider `COC(=O)c1ccccc1Br`, for which the growth in [1] was 114%; in [2] it was 81.4%; in [3], 92.4%; in assay [4], 96.4%; in assay [5] it was 103%; in assay [6] it was 105%. Also, the growth was 102% in [7]; 104% in [8]; 109% in assay [9]; 94.6% in [10]; 104% in assay [19]; 105% in assay [12]. The growth is 82.2% in [13]; 103% in [14]; 107% in [15]; 108% in assay [16]; 106% in [17]; 113% in assay [20]. For the same molecule, the growth in [18] was 100%.

As for `Cc1cc(C)c(CC(=O)O)c(C)c1`, the growth in assay [1] is 100%; in [2], 98.3%; in assay [3], 113%; in [4], 94.3%; in [5], 106%; in assay [6] it was 102%. For the same molecule, the growth in assay [7] was 93.3%; in assay [8], 84.4%; in assay [9] it was 103%; in [10], 98.5%; in assay [11], 98.5%; in assay [12], 102%. Besides, the growth in assay [13] is 103%; in assay [14], 95.1%; in assay [15] it was 110%; in assay [16] it was 108%; in [17], 104%; in [20], 109%. Also, the growth in assay [18] is 103%.

Turning to `O=[N+]([O-])c1ccc(O)c(S(=O)(=O)O)c1`, the growth in assay [1] is 108%; in [2] it was 105%; in assay [3] it was 90.2%; in [4], 116%; in assay [5], 121%; in assay [6] it was 95.2%. In addition, the growth was 95.9% in assay [7]; 114% in assay [8]; 102% in assay [9]; 98.4% in assay [10]; 98% in assay [11]; 94.4% in [12]. The growth in assay [13] was 93.2%; in [14], 108%; in assay [16], 130%; in [17] it was 109%; in [20] it was 103%; in assay [18] it was 109%.
